# Screens from PubChem.
# Tgondii IFNg – inhibitors of Toxoplasma gondii growth with IFN-gamma; 3.8% of 69,000 active; AID 1259416; Toxoplasma gondii growth in IFN-gamma-treated host cells; stronger effect = lower value; activity change, negative = inhibition, % (concentration not given with the values); in the data active = activity change below about -70%, passing the limit was not always enough;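 note: host cells are HeLa cells infected with Toxoplasma gondii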
# An asterisk follows results filed as active; i = inactive; ! = not active in a repeat. The full list was thinned out, with hits kept by preference.
SMILES,Tgondii IFNg
CC(C)C[C@@H](C(=O)N[C@H](C(=O)OC1CCCC1)c1ccccc1)[C@H](O)C(=O)NO,-85*
COc1ccc(C(=O)N2CCN(c3cnn(C)c(=O)c3Cl)CC2)cc1OC,0
Nc1ccnc(NCc2ccc3[nH]c4c(c3c2)CCCCCC4)n1,-20
OCc1ccc(CN(Cc2ccncc2)Cc2ccc(F)cc2)o1,-8
O=c1cc(O)c2c(=O)n3c4c(cccc4c2o1)CCC3,-15
COc1ccccc1C(=O)NCCc1csc(-c2cccc(F)c2)n1,-78*
COc1ccccc1-c1nc(Cn2nnc(-c3nc(-c4ccc5c(c4)OCO5)no3)c2C)c(C)o1,10
CSc1sc(C#N)c(C)c1C(C)=O,56
COc1ccc(-c2ccc(C3[C@@H]4CN(C(=O)c5ccc(F)cc5)C[C@H]3N4)cc2)cc1 (some centres not stated),30
CC(C)(C)C(=O)Nc1cc(C(F)(F)F)ccc1N1CCC(C(F)(F)F)CC1,-97*
CC(=O)[C@H]1CCC2C3CC=C4C[C@@H](O)CC[C@]4(C)C3CC[C@@]21C (some centres not stated),11
CC(C)c1ccc2c(c1)CCC1[C@](C)(CN)CCC[C@]21C (some centres not stated),-9
O=C(N[C@H]1CCCNC1)c1cn(C/C=C/c2ccccc2)nn1,-6
CC(C)CC(=O)Nc1ccc2c(c1)CCC(=O)N2CC(C)C,-15
FC(F)(F)C1CN(c2nc(-c3ccccc3)no2)CCO1 (configuration not stated),21
CCCN1C(=O)CCc2cc(NC(=O)/C=C/c3ccc(C)cc3)ccc21,-70
CC1=C(C(=O)NCCC(C)C)C2(CCN(Cc3ccccc3)CC2)OC1=O,200
CCc1nc(CN(C)C(=O)c2cc(-c3ccccc3)no2)no1,6
Cc1cc(NC(=O)c2cncc(NS(=O)(=O)c3ccc(Cl)cc3)c2)no1,0
CC(=O)Oc1cccc(-c2csc(-n3nc(C(F)(F)F)cc3-c3ccc(Cl)cc3)n2)c1,-93*
CCn1cc(CN2CCCC2c2cc(C(C)C)no2)c2cc(OC)ccc21 (configuration not stated),1
CC(C)c1ccc(NS(=O)(=O)c2cc3c4c(c2)CCC(=O)N4CCC3)cc1,2
Cn1nc(CN2CCCCC2)c2c1CN(S(=O)(=O)c1cccc(F)c1)C2,2
CCOC(=O)c1ccccc1NC(=O)NCC(c1cccnc1)c1c[nH]c2ccccc12 (configuration not stated),-1
Nc1nc(Cl)nc2c1ncn2[C@H]1C[C@H](O)[C@@H](CO)O1,-73*!
SMILES,Tgondii IFNg
O=C(Cn1ncc2c(N3CCCCCC3)ncnc21)NCc1ccc2c(c1)OCO2,-97*
CN1C(=O)CCc2cc(NS(=O)(=O)c3ccc(Br)cc3)ccc21,-95*
CC1=C(C(=O)NCCN2CCOCC2)C2(CCN(S(=O)(=O)c3cccs3)CC2)OC1=O,39
COc1ccc(-c2nc(C)c(CCNS(=O)(=O)c3ccc(C)c(C)c3)s2)cc1,i
O=C(Nc1cc(F)ccc1F)N1CCC2(CC1)Nc1cc(F)ccc1-n1cccc12,349
CCc1cn[nH]c1C1CCN(C(=O)c2nnc3nc(C)ccn23)CC1,2
O=C1Cc2c([nH]c3ccc(Br)cc23)-c2ncccc2N1,-7
Cc1nccn1-c1ccccc1CNC(=O)c1cc(C(C)C)nn1C,-2
CCCc1ncc(-c2ccc(OCC)c(OCC)c2)[nH]1,-4
CCc1ccc(CNC(=O)Cn2ncc3c(N4CCCCC4)ncnc32)cc1,168
O=C1CCc2cc(S(=O)(=O)N3CCN(S(=O)(=O)c4ccc(F)cc4)CC3)cc3c2N1CC3,-5
O=C1c2ccccc2C(=O)N1CCCn1nnc(-c2ccc(F)cc2)n1,-9
CN(Cc1cc(C(C)(C)C)n[nH]1)C(=O)COc1cccnc1,-46
CNc1cc(C)nc(NCc2cc(C)cc3c(C)c(C)[nH]c23)n1,14
CC(C)N1CC2(CCN(Cc3cccnc3)CC2)CC1COCC1CC1 (configuration not stated),-4
CCCCC(=O)Nc1ccc(C)cc1NC(=O)c1cccc2nccnc12,1
COc1ccc(C#Cc2cccc(-c3nc(C(=O)Nc4ccc(-c5ccccc5)cc4)cc4c3[C@@H](CCO)N(S(=O)C(C)(C)C)C4)c2)cc1OC (some centres not stated),-71*
CCOc1ccc(-n2c(SCC(=O)NCc3ccco3)nnc2-c2cccnc2)cc1,-6
Cc1ccc2nc(-c3ccccn3)cc(C(=O)Nc3n[nH]c4nc(C)ccc34)c2c1,-99*
CS(=O)(=O)NCC1CCN(Cc2cnc(N3CCCC3)nc2)C1 (configuration not stated),0
COc1cccc(N(Cc2nc(-c3cccc(Cl)c3)oc2C)S(=O)(=O)c2ccccc2)c1,-35
O=C(Cc1ccc(OC(F)(F)F)cc1)N1CCc2[nH]cnc2C12CCCC2,-80*
COC(=O)c1sc2ccccc2c1Cl,8
O=Nc1c(-c2c(O)[nH]c3ccccc23)[nH]c2ccccc12,-84*
Cc1ccc(CN2CCOCC3(CC(CN4CCCC4)CO3)C2)o1 (configuration not stated),106
SMILES,Tgondii IFNg
O=C(NCc1ccc(Cl)cc1)c1c(O)c2ccccc2n(-c2ccccc2)c1=O,-124*
O=C(NC(=O)c1ccc(F)cc1F)Nc1ccccc1Cl,i
COc1c(C)cc(-c2ccc(C)nn2)cc1C,-42
N#Cc1cccc(C(=O)N2CC[C@H]3[C@@H]2CCN3CC2CC2)c1,131
Cn1c(=O)n(C)c2cc(CNC(=O)CC3COCCN3)ccc21 (configuration not stated),2
CCN(CC)c1ncnc2c1cnn2CC(=O)NCc1ccc(F)cc1,-94*
COc1cc(C)c2c(c1)C=CC1C2CCC2(C)C(O)CCC12 (configuration not stated),25
Cc1cccc(NS(=O)(=O)c2cc3c4c(c2)CCN4C(=O)CC3)c1,-38
c1coc(CN2CCC(c3nc4ccc(N5CCOCC5)cn4n3)CC2)c1,-2
COc1ccc(-c2nc(CN3C(=O)C(O)(c4cccc(F)c4)c4ccccc43)c(C)o2)cc1 (configuration not stated),-74*
CCOc1cc(CNC(=O)c2nc(N3CCOCC3)c3ccccc3n2)ccc1OC,-20
O=C(Nc1ccc(Cl)cc1)ONC(=O)c1ncc(C(F)(F)F)cc1Cl,15
O=C(CCCCCN1C(=O)c2cccc3cccc(c23)C1=O)NO,-84*
CC(C)Sc1ccccc1C(=O)NCc1ccccn1,22
Cn1nc(-c2ccc(S(N)(=O)=O)s2)cc1C(F)(F)F,23
CC1CCN(S(=O)(=O)c2ccc3c(c2)CCC(=O)N3CC(=O)Nc2ccc(C(C)C)cc2)CC1,-73*
FC(F)(F)c1ccc(Oc2ncnc3c(-c4ccccc4)c(C(F)(F)F)sc23)cc1,-71*
C[C@H]1[C@H](C)CC[C@]2(C(=O)O)CC[C@]3(C)C(=CCC4[C@@]5(C)C[C@@H](O)[C@H](O)[C@@](C)(CO)C5[C@H](O)C[C@]43C)[C@H]12 (some centres not stated),-28
CCOC(=O)c1c(-c2ccccc2)noc1C(C)=O,20
COc1ccc(NC(=O)N2CCc3nc(-c4ccc(C)cc4)sc3C2)c(OC)c1,2
COc1ccc(-c2noc(-c3ccc(N(C)CCc4cn[nH]c4)nc3)n2)cc1,58
Cc1ccc2[nH]c(C(=O)O)c(CN3CCC(n4nc(C)cc4C)C3)c2c1 (configuration not stated),60
COc1ccc2c(c1)CCC1C2CCC2(C)C(=O)CCC12 (configuration not stated),-14
Cc1ccc2[nH]c3c(c2c1)CCOc1ccccc1-3,21
CCN1C(=O)CCc2cc(NC(=O)Cc3cccc(OC)c3)ccc21,6
Cc1ccc(S(=O)(=O)n2c(N)nc3ccccc32)cc1,18
